# Screening data (PubChem BioAssay)
# NS1 function inh: blocks influenza NS1 protein function; Potency, µM (top dose mostly 46.1 µM), for inactives: at the highest dose activity, positive = more growth; 270,000 tested, 0.4% active; AID 2326; calls by dose curve; note: actives are rising curves; nearly all actives have a fitted effect of over 50% in size
#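 In this qHTS, NS1 from influenza A is expressed in budding yeast, where it slows growth. Cells are switched from glucose to 2% galactose medium (pH 6.0, -URA), treated with compound, and growth recovery is read at OD600.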
# SARS PLpro yeast: SARS-CoV PLP inhibition in yeast; S. cerevisiae expressing SARS-CoV PLpro, growth rescue; 330,000 tested, 0.19% active; AID 485353; Potency, µM (top dose mostly 32.9 µM), for the others: top-dose activity, positive = growth rescue, most hits filed as activators; calls by dose curve; note: 0% is about no effect; nearly all actives have a fitted effect of over 55% in size
# Pf growth 48h: inhibits P. falciparum growth in the first generation, 48 h; P. falciparum luciferase growth in erythrocytes, 48 h; Potency, µM (doses to about 28.7 µM), for the others: at the top dose activity change, negative = inhibition, usual class: inhibitors; 310,000 tested, 5.9% active; AID 504832; note: % is set by controls: 0 for no effect and ±100 for the full control effect
#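 A one-generation exposure of luciferase-tagged malaria parasites in RPMI 1640/Albumax erythrocyte culture, 37 C and 5% CO2. Inhibition is inferred from decreased luminescence after adding detection reagent.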
# Pf growth 96h: P. falciparum growth inhibition at 96 hours. P. falciparum luciferase reporter growth, 96 h. Potency, µM (highest dose often 28.7 µM), for inactives: at the top dose activity change, negative = inhibition, most hits filed as inhibitors. 320,000 tested, 6.9% active; note: % is set by controls: 0 for no effect and ±100 for the full control effect
#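 Infected RBCs, 2% Hct / 0.05% parasitemia final; luciferase-reporter P. falciparum; cpd 96 h, 37 C, 5% CO2; luciferase detection reagent; luminescence.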
# Starred values were filed as active, the others as inactive; ? = inconclusive; . = not tested or not shown; [ ] = dose if it differs, or a comment. This is a sample that favours compounds with a hit; in the whole collection about 10% have one here. Unless noted, calls come from the whole dose curve; as a rule, active = well fitted inhibition curve with a large enough effect; inconclusive = small, poorly fitted or top-dose-only effect, or another doubt; inactive = no such curve, though single readings can be large or run the other way. Potency is the fitted concentration of half-maximal effect.
SMILES,NS1 function inh,SARS PLpro yeast,Pf growth 48h,Pf growth 96h
O=C(N/N=C/c1ccc(OC(=O)c2cccs2)cc1)c1ccccn1,-5%,-5%,56%,-30%
COc1cc2c(cc1OC)C(C(=O)Nc1ccccn1)C(c1cccnc1)N(C)C2=O (stereo not drawn),-3%,3%,-17%,1.7µM*
COc1ccc(NC(=O)CSc2cccc3cccnc23)c(OC)c1,-7%,9%,34%,-15%
CC1CCCCN1S(=O)(=O)c1ccc(C(=O)Nc2nnc(-c3ccncc3)o2)cc1 (stereo not drawn),.,1%,?,?
N#C/C(=C\c1cn(-c2ccccc2)nc1-c1cccnc1)c1nnc2n1CCCCC2,4%,-5%,.,8.3µM*
CC(=O)N1CCc2[nH]c3ccccc3c2C1,-3%,2%,8%,?
CCn1nc(C(=O)Nc2cccc(S(=O)(=O)N3CCCC3)c2)c2ccccc2c1=O,.,10%,13µM*,?
Cc1ccc(-n2c(N)c(C(=O)Nc3c(C)n(C)n(-c4ccccc4)c3=O)c3nc4ccccc4nc32)cc1C,27%,14%,10µM*,?
COc1ccc(N2CC(C(=O)Nc3ccncc3)CC2=O)cc1 (stereo not drawn),3%,1%,-1%,-14%
CC(=O)Nc1cccc(C(=O)/C=C/c2ccc(F)cc2)c1,-44%,-4%,-10%,?
O=C(Nc1ccccc1Oc1cccnc1)C1CCCN(Cc2ccc(F)cc2)C1 (stereo not drawn),?,3%,?,6%
COC(=O)C(C(C)C)N(Cc1cc(OC)cc(OC)c1)S(=O)(=O)CCl (stereo not drawn),.,-1%,.,.
CC1=NOC2(C1)N(C)c1ccccc1C2(C)C (stereo not drawn),-3%,4%,39%,0%
O=S(=O)(NCC(c1ccc2c(c1)OCO2)N1CCN(c2ccccc2)CC1)c1ccccc1 (stereo not drawn),.,-2%,7.4µM*,?
O=C(NCC1CCCN1S(=O)(=O)c1cccs1)c1cccc(Cl)c1 (stereo not drawn),.,1%,?,-8%
O=C(NCC1CCCO1)c1ccc(N2C(=O)C3CCCCC3C2=O)cc1 (stereo not drawn),2%,1%,30%,10%
c1cncc(-c2nc(NCC3COc4ccccc4O3)c3ccccc3n2)c1 (stereo not drawn),-35%,-22%,.,8.3µM*
Cn1c(=O)c2c(nc(NCCNc3nc4c(c(=O)n(C)c(=O)n4C)n3C)n2C)n(C)c1=O,-5%,.,.,.
C=CCOc1c(CNc2ccc(C(=O)O)cc2)cccc1OC,-6%,4%,13%,4.7µM*
c1ccc2[nH]c(CN3CCN(c4ncnc5c4oc4ccccc45)CC3)nc2c1,-67%,5%,?,24%
COc1ccc(Cl)cc1C(=O)Nn1cnnc1,8%,0%,-3%,?
CCOC(=O)Cn1nc(C)c(NC(=O)COc2ccc(C)c(C)c2)c1C,4%,1%,3%,24%
Cc1oc(-c2cccs2)nc1CS(=O)CC(=O)NCCCN1CC(C)CC(C)C1 (stereo not drawn),2%,10%,.,12µM*
Cc1ccc2[nH]c3c(N4CCc5ccccc5C4)ncnc3c2c1,-79%,-2%,?,?
CC(=O)C1=NN(c2ccccc2)C(c2ccc3c(c2)OCO3)N1c1ccc(N2CCOCC2)cc1 (stereo not drawn),7%,3%,15µM*,?
SMILES,NS1 function inh,SARS PLpro yeast,Pf growth 48h,Pf growth 96h
Cc1ccc(NC(=O)CC(C)CC(=O)NCc2ccccc2)cc1Cl (stereo not drawn),-15%,-3%,-1%,?
O=C1CSC(c2ccccc2F)N1c1ccccc1 (stereo not drawn),3%,-5%,-16%,8.3µM*
COc1cccc(CNCC(O)(c2ccc(Cl)cc2)c2ccc(Cl)cc2)c1,-60%,-3%,6.6µM*,1.3µM*
Cc1cc(=O)n2[nH]cc(-c3ccccc3)c2n1,28%,-3%,1%,9.3µM*
O=C(CCN1C(=O)C2CC=CCC2C1=O)Nc1cc(C(F)(F)F)ccc1N1CCCC1 (stereo not drawn),.,-4%,4%,3%
CCOC(=O)C1=NNC(C(=O)c2ccc(C)cc2)C1c1ccc(C)cc1 (stereo not drawn),-30%,-22%,10µM*,22%
COC(=O)CSc1nnc(-c2c[nH]c3ccccc23)o1,-12%,-11%,11%,?
Oc1cccc2ccc(N3CCOCC3)nc12,-3%,-1%,34%,19%
Cc1ccc(S(=O)(=O)N2CCOCC2)cc1NC(=O)c1cc(-c2ccccn2)nc2ccccc12,1%,1%,9.3µM*,?
Cc1cccc(NC(=O)c2ccc([N+](=O)[O-])o2)n1,-33%,-7%,?,10µM*
CCOC(=O)C1=C(C)NC2=C(C(=O)C(C(=O)OCC)C(c3cccc(OC)c3)C2)C1c1ccccn1 (stereo not drawn),-10%,4%,8.3µM*,5.9µM*
Cn1c(SCC(=O)N2CC(=O)Nc3ccccc32)nnc1C(F)(F)F,.,-2%,-26%,8%
COc1cc(NC(=S)NC2CC2)c(OC)cc1Cl,11%,?,5%,11%
CC(C)C(NC(=O)c1ccc(F)cc1)C(=O)N1CCN(c2ccccn2)CC1 (stereo not drawn),.,2%,.,.
Cc1sc2ncnc(NCC(c3ccco3)N3CCCC3)c2c1C (stereo not drawn),2%,12%,10µM*,8.3µM*
CN(Cc1ccccc1NS(=O)(=O)c1ccc2ccccc2c1)C1CCCCC1,.,-10%,-7%,?
CCC(Sc1nc2c(c(=O)n1CC)SC(C)C2)C(=O)OC (stereo not drawn),-26%,-15%,?,0.37µM*
CCN(CC)CCOC(=O)C(C)(c1ccccc1)c1ccccc1,.,.,?,11µM*
Fc1ccc(NC(=S)Nc2nccs2)cc1,.,-8%,13µM*,0.29µM*
CC(C)=CCN1CCN(Cc2cccc3nonc23)CC1CCO (stereo not drawn),-2%,1%,4%,2.1µM*
COc1ccc(C(=O)OCC(=O)Nc2ccc3c(c2)OCO3)cc1S(=O)(=O)N1CCOCC1,.,-1%,?,19%
Cc1nc(NC2=NCN(Cc3ccccc3)CN2)nc2ccccc12,0%,-5%,?,-14%
CCCc1cc(N2CCN(C(=O)c3ccco3)CC2)n2c(nc3ccccc32)c1C#N,-5%,-3%,12µM*,.
N#C/C(=C\c1c(N2CCCCC2)nc2ccccn2c1=O)S(=O)(=O)c1ccccc1,11%,1%,-5%,5.2µM*
Fc1ccc(N=C2NN=C(c3cc(F)ccc3F)CS2)cc1,-24%,-56%,0%,?
